# Hits are enriched below; roughly 20% of the tested compounds scored in any of these assays.
# Pf growth 48h = inhibits P. falciparum growth in the first generation, 48 h | AID 504832 | P. falciparum luciferase growth in erythrocytes, 48 h | Potency, µM (highest dose often 28.7 µM), most hits filed as inhibitors | hit rate 5.9% among 310,000
#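 Read-out is firefly luciferase luminescence from an integrated reporter in P. falciparum, so falling signal marks reduced parasite growth. Infected erythrocytes were at 2% hematocrit and 0.1% parasitemia (final) in Albumax-supplemented RPMI 1640.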
# Shiga inhibitor = blocks Shiga toxin action in Vero cells. Vero cells, Shiga toxin protein synthesis inhibition reporter. hit rate 9.2% among 290,000. inhibition, % at 38.7 µM; in the data active = inhibition mostly above about 28%, no sharp cut-off; inactive = mostly below about 43%
# HCMV inh = blocks human cytomegalovirus replication; hit rate 4.5% among 410,000; HFF cells, HCMV-luciferase reporter, 72 h; stronger effect = lower value; activity change, negative = inhibition, % at 57.5 µM; in the data active = activity change below about -60%; inconclusive = no clear call, values can overlap the other calls; inactive = above about -39%
#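 Inhibition of viral replication was scored as loss of reporter luminescence in HFFs infected with HCMV-luciferase (MOI 1 PFU/cell) for 72 h; compounds tested at 2 doses, normalized to buffer and Salinomycin controls.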
# CHX counter = counter-screen hit for Shiga toxin inhibitors, cycloheximide; max response, %; cell reporter, cycloheximide protein synthesis inhibition counterscreen; hit rate 12% among 300,000; in the data active = max response mostly above about 13%, no sharp cut-off; inactive = mostly below about 14%; also: read at 38.3 µM for the half of the compounds with a filed dose
# Pf growth 96h = inhibits malaria parasite growth, 96 h; P. falciparum luciferase reporter growth, 96 h; Potency, µM (doses to about 28.7 µM), hits mostly inhibitors; hit rate 6.9% among 320,000; AID 504834
#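 96 h incubation, 37 C, 5% CO2, of luciferase-reporter P. falciparum-infected RBCs (2% hematocrit, 0.05% parasitemia final) with test compounds; endpoint luminescence.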
# Hits are given with their value; 0 = inactive; ? = inconclusive; - = no result shown. Unless noted, calls follow the shape of the dose curve; as a rule, active = well fitted inhibition curve with a large enough effect; inconclusive = small, poorly fitted or top-dose-only effect, or another doubt; inactive = no such curve, though single readings can be large or run the other way.
SMILES,Pf growth 48h,Shiga inhibitor,HCMV inh,CHX counter,Pf growth 96h
OC(COCc1ccc(Cl)cc1)CN1CCN(c2ccccn2)CC1 (centres undefined),0,0,0,0,0
CC(NC(=O)COC(=O)CN1C(=O)C2CCCCC2C1=O)c1ccccc1 (centres undefined),-,-,0,-,-
O=C1N=c2ccccc2=C1c1sc(Nc2ccc(O)cc2)nc1O,0,64.5,0,0,0
CCN(CC)S(=O)(=O)c1cccc(NC(=O)C(=O)c2c(-c3ccccc3)cc3ccccn23)c1,-,0,-75,0,7.4µM
COc1cc(/C=C2/N=C(c3ccccc3)OC2=O)c(F)cc1OCc1ccccc1,-,-,0,-,-
Cc1cc(C)n(-c2ccc(C(=O)Nc3nnc(C)s3)cc2)n1,-,0,0,0,0
Cc1ccc(NC(=O)C2CCN(c3cc(C)nc4c(-c5ccc(Cl)cc5)c(C)nn34)CC2)c(C)c1,-,-,0,-,-
CCC(CC)C(=O)Nc1cc([N+](=O)[O-])ccc1Cl,0,0,0,0,7.38µM
Cc1ccc(CN(Cc2ccco2)C(=O)c2cccc(C)c2)cc1,-,-,0,-,-
COc1cccc2c3c(c(=O)[nH]c12)CCC(C)(C)O3,0,0,0,13,-
CS(=O)(=O)c1ccc(NCCc2ccc(S(N)(=O)=O)cc2)c([N+](=O)[O-])c1,0,0,0,0,0
FC(F)(F)c1nc(N2CCCC2)ncc1-c1nnnn1-c1ccccc1,0,0,-72,0,0
Clc1ccc(-c2ccnc(-n3cccc3)n2)s1,0,0,?,0,0
Cc1[nH]n2c(=O)cc(C(C)(C)C)nc2c1-c1ccccc1,?,0,-62,0,0
Cc1cc(NC(=O)c2ccccc2Cl)ccc1NC(=O)c1ccccc1Cl,0,-,0,0,0
CN1CCN(C(=O)COc2ccc3ccccc3c2)CC1,0,31.2,0,14.3,0
Cc1ccc(C2CC(c3cccs3)=NN2C(=O)CSC2=NN3CCCC(=O)N=C3S2)cc1 (centres undefined),9.3µM,0,0,0,1µM
COc1ccc(CN(C)C(=O)/C=C/c2ccc(S(=O)(=O)N3CCCCCC3)cc2)cc1,9.28µM,-,?,-,13.1µM
COCCNC(=O)c1ccc(N2CC3CC(C2)c2cccc(=O)n2C3)c(NC(=O)c2ccccc2Br)c1 (centres undefined),-,-,0,-,-
COc1ccc(CNC(=O)c2cc3cccc4c3n2CC(C)S4)cc1OC (centres undefined),-,-,0,-,-
CCCCC(=O)Nc1nnc(S(=O)(=O)N(CC)c2ccc(OC)cc2)s1,0,0,0,0,0
Cc1nc(SCC(=O)Nc2ccc3c(c2)OCCO3)nc(C)c1C,0,0,0,0,0
Cc1nn(-c2ccccc2)c(C)c1/C=N/n1c(-c2ccncc2)n[nH]c1=S,?,0,-74,0,0
CN(Cc1ccccn1)C(=O)c1cc(COc2ccc(F)c(F)c2)on1,-,-,-93,-,-
CCOC(=O)c1sc(SC)nc1N,0,0,0,16,0
SMILES,Pf growth 48h,Shiga inhibitor,HCMV inh,CHX counter,Pf growth 96h
CCc1ccc(Nc2n[n+](-c3ccccc3)c(-c3cccc(C)c3)s2)cc1,?,-,0,-,8.28µM
C[C@H](CO)N1C[C@H](C)[C@@H](CN(C)S(=O)(=O)c2cccs2)Oc2ccc(NC(=O)Nc3ccc4c(c3)OCO4)cc2C1=O,-,-,0,-,-
COc1ccc2c(c1)OC[C@H]1[C@H]2N2C(=O)c3cc(Br)ccc3NC(=O)[C@@]2(C)[C@H]1c1ccccc1,1.7µM,-,-,-,5.2µM
Cc1ccc(CSCC(=O)Nc2cc(S(=O)(=O)N3CCOCC3)ccc2OCC(F)(F)F)cc1,-,-,0,-,-
CC1(C)N=C(N)N=C(N)N1c1cccc(C#N)c1,-,-,-77,-,-
Cc1ccc(SCC(=O)Nc2ccc(O)c(-c3nc4cc(C)ccc4o3)c2)cc1,-,-,0,-,-
O=C(CN1CCN(c2ccccc2F)CC1)Nc1ccc2c(c1)CCC2,0,0,0,0,0
CC(C)N1C(=S)SC2CS(=O)(=O)C=C21 (centres undefined),0,0,0,0,-
CCOC(=O)c1c(C)c2c(=O)[nH]cnc2n1-c1ccccc1,-,0,-62,0,0
CCc1cc(Cn2nc(-c3ccccc3)cc2C(=O)NCc2ccccc2OC)on1,10µM,-,0,-,?
CCOCCCn1c(=NC(=O)c2ccco2)c(C(=O)OCC)cc2c(=O)n3cccc(C)c3nc21,0,0,0,0,?
CCN(CC)CCCN(C(=O)c1ccccc1C)c1nc(-c2ccc(OC)cc2)cs1,?,-,0,0,0
CCOC(=O)N1CCN(C(=O)c2ccc(CS(=O)c3cccc(C)c3)o2)CC1 (centres undefined),-,-,0,-,-
CCSc1ncc(Cl)c(C(=O)Nc2cccc(Cl)c2)n1,-,-,0,-,-
Cc1ccc(Nc2nnc(-c3ccc(C)c(S(=O)(=O)NCc4nc5ccccc5[nH]4)c3)c3ccccc23)cc1,-,-,0,-,-
CCCCCCCCSC1=CC(=O)C(OC)=C(OC)C1=O,-,-,-87.3,-,-
O=C(c1ccc(NC(=O)C2(c3ccccc3)CCCC2)cc1)N1CCOCC1,0,0,?,0,0
CCSc1nc2sc3c(c2c(=O)n1-c1ccccc1)CCN(C(C)C)C3,1.5µM,0,?,0,0.83µM
Cc1[nH]nc(SCC(=O)N2CCCCC2)c1[N+](=O)[O-],0,0,0,22.9,0
O=C(COC(=O)c1ccccn1)c1ccc([N+](=O)[O-])cc1,?,41,0,0,0
CC(C)C1Oc2ccccc2C(=O)N(CC(=O)c2ccc3c(c2)OCCO3)C1=O (centres undefined),0,91.5,0,47.4,0
O=C1N=c2ccccc2=C1c1sc(Nc2cccc(O)c2)nc1O,0,47.6,0,44.3,?
O=C(/C=C/c1ccco1)N1CCc2ccccc21,0,59,0,29,0
O=C(COC(=O)COc1ccc(Cl)cc1)Nc1cccnc1Cl,-,-,0,-,-
CC(=O)c1ccc(OCC(=O)NCCC2=CCCCC2)cc1,-,-,0,-,-
SMILES,Pf growth 48h,Shiga inhibitor,HCMV inh,CHX counter,Pf growth 96h
CCN(CC)C(=O)c1ccc(COc2ccc(Cl)c(C)c2)o1,0,-,0,30.2,?
Clc1ccc(CN2CCN(c3ncnc4scc(-c5cccs5)c34)CC2)cc1,-,0,-98,0,13µM
Cc1cccc(-c2nnn3c2nc(NCCC(C)C)c2ccccc23)c1,-,-,0,-,-
COc1ccc(CCNC(=O)Cn2c(=O)cc(C(F)(F)F)c3c(C)nn(C)c32)cc1OC,-,-,0,-,-
O=C(COc1ccc(Br)cc1Br)NC1CCCC1,0,109,-63,43,0
CN(C)CCCN(C(=O)c1ccc(S(=O)(=O)N2CCCCC2)cc1)c1nc2cc3c(cc2s1)OCO3,12µM,0,0,0,0
Clc1nccc(N2CCN(c3ccccc3Cl)CC2)n1,-,-,0,-,-
